Laboratory results reported in PubChem BioAssay (NCI).
The panel holds about 83,000 compounds, 20% with a hit somewhere; the sample as a whole holds those more often.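 Compound tested at a single concentration for 48 hours in 96-well plates; a percent growth value below 10 was scored as active.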 The source made the active and inactive calls.

system: NCI-H226 lung; assay: NCI-60 one-dose screen, 48 h (100 = growth as untreated, 0 = no growth, -100 = all killed); settings: 10 µM unless noted

SMILES	growth
O=c1oc2ccccc2c(Cl)c1Cl	70.8% (inactive)
O=C1NC(=Nc2ccc(Cl)cc2)S/C1=C\c1cn(-c2ccccc2)nc1-c1ccccc1	93.4% (inactive)
COc1ccccc1NC(=O)N/C(N)=N/c1nc2ccccc2s1	63.4% (inactive)
Cc1ccc(NS(=O)(=O)c2ccc3c(c2)C2OCCC2C(c2ccc(C(=O)C(C)C)cc2)N3)cc1C (centres undefined)	45.3% (inactive)
N#Cc1c(N)nc2c(C#N)c(NC(=O)c3ccccc3)nn2c1-c1ccccc1	78% (inactive)
COc1cccc(Nc2nccc(Nc3ccc4[nH]ncc4c3)n2)c1	-17.3% (active)
C[C@H]1[C@H]2[C@H]3CC[C@@H]4[C@@]5(C)C/C(=C/c6ccco6)C(=O)C(C)(C)[C@@H]5CC[C@@]4(C)[C@]3(C)CC[C@]23CO[C@]1(C)[C@@H](C(=O)/C=C\c1ccco1)C3	99.6% (inactive)
O=C(NCCCNc1cc(-c2cn(-c3ccccc3)nc2-c2cccc(O)c2)ccn1)c1ccccc1	54.9% (inactive)
COc1ccc(-c2csc(C3=C(O)CN(CCCN4CCCC4=O)C3=N)n2)cc1OC	97.2% (inactive)
CCCCCc1nc2c(c3c1CCCC3)CCCC2	88.6% (inactive)
Clc1cccc(Cl)c1/C=C/c1cc(/C=C/c2c(Cl)cccc2Cl)[nH]n1	30.6% (inactive)
COC(=O)c1c2c(c(C)[n+]([O-])c1C)C(=O)C(NCc1ccc(F)c(Cl)c1)=CC2=O	84.3% (inactive)
Cc1c(C)c2c(c(C)c1OCC(=O)O)CC[C@@](C)(CCC[C@@H](C)CCC[C@@H](C)CCCC(C)C)O2	2.79% [50 µM] (active)
c1c[nH]c(CNC2CCCCC2)c1	102% (inactive)
NC(=O)c1ccc[n+](Cc2ccc(Cl)cc2Cl)c1	99.3% (inactive)
Cc1ccc(Cl)c(NS(=O)(=O)c2ccc(-c3cnc(C4CC4)o3)cc2)c1	33.8% (inactive)
Cc1ccc(-c2cc3c(cc2O)C2CCCCC2(N2CCOCC2)O3)cc1 (centres undefined)	108% (inactive)
CC1=C([Se]CC(OC(=O)CC[Se]c2ccccc2)C(=O)NCCCCCC(=O)OCc2ccccc2)C(=O)c2ccccc2C1=O (centres undefined)	46% (inactive)
COc1cc(-c2nn(-c3ccccc3)cc2-c2ccnc(NCCNS(=O)(=O)c3ccc(Cl)cc3)n2)ccc1Cl	30.8% (inactive)

SMILES	growth
CC1=C(SCCC(=O)OC(C[Se]C2=C(C)C(=O)c3ccccc3C2=O)C(=O)NCCCCCC(=O)OCc2ccccc2)C(=O)c2ccccc2C1=O (centres undefined)	93.4% (inactive)
OC(c1cccc(-n2ccc(C(F)(F)F)n2)c1)c1cnccc1NC1CCCCCC1 (centres undefined)	67.3% (inactive)
O=C(Nc1cccc(Oc2nnc(Cl)c3ccccc23)c1)Nc1ccc(Cl)c(C(F)(F)F)c1	-28.2% (active)
Cc1cc(NCCCCNc2ccnc3cc(Cl)ccc23)nc(Nc2ccc(C(=O)N3CCCC3)cc2)n1	108% (inactive)
N=C1C(c2nc(-c3ccc(Br)cc3)cs2)=C(O)CN1Cc1cccnc1	98.8% (inactive)
O=C(Nc1cccc(Cl)c1)c1cc(N=Nc2ccc([N+](=O)[O-])cc2Cl)ccc1O	97% (inactive)
Cc1cccc(Cc2cnc(NC(=O)/C=C/c3ccco3)s2)c1	50.3% (inactive)
CNC(=O)NCC1OC(n2cnc3c(NC(=O)Nc4ccccc4)ncnc32)C(O[Si](C)(C)C(C)(C)C)C1CC(=O)N(C)OC (centres undefined)	40.6% (inactive)
CCN1C(=O)N(CC)C2Nn3c(s/c(=C\c4ccc(Cl)cc4Cl)c3=O)=NC21 (centres undefined)	98.2% (inactive)
CCN(CC)CCCCCCNc1cc(OC)c(Cl)c2cccnc12	78.7% (inactive)
c1csc(-c2c3ccc(=[N+]4CCCCC4)cc-3oc3cc(N4CCCCC4)ccc23)c1	-81.7% (active)
COc1ccc(NC(=O)c2nc(-c3cc(OC)c(OC)c(OC)c3)n(-c3cccc4ccccc34)n2)cc1OC	44.9% (inactive)
O=C(Cc1ccc(F)c(F)c1)Nc1cc(C2(C(F)(F)F)CC2)nn1Cc1ccccc1	8.26% (active)
N=c1sc(Cc2ccc(Cl)cc2)cn1CC(=O)c1ccc(F)cc1	83% (inactive)
COc1ccc(S(=O)(=O)NCCNc2nccc(-c3c(-c4cccc(F)c4)nc4sccn34)n2)cc1	28.1% (inactive)
COc1ccc2c(c1)O/C(=C\c1cccc(OCC(=O)Nc3nc4ccccc4s3)c1)C2=O	83.7% (inactive)
Cc1c(C(=O)OC(=NC2CCCCC2)NC2CCCCC2)sc2c1c(=O)nc1c(C#N)n[nH]n12	131% (inactive)
COc1ccc(-c2nc(SC(C)C)nc(NNC(N)=S)c2C#N)cc1	86.4% (inactive)

system: NCI-H322M lung; assay: as above; settings: 10 µM unless noted

SMILES	growth
O=c1oc2ccccc2c(Cl)c1Cl	91.5% (inactive)
O=C1NC(=Nc2ccc(Cl)cc2)S/C1=C\c1cn(-c2ccccc2)nc1-c1ccccc1	89.5% (inactive)
COc1ccccc1NC(=O)N/C(N)=N/c1nc2ccccc2s1	41.6% (inactive)
Cc1ccc(NS(=O)(=O)c2ccc3c(c2)C2OCCC2C(c2ccc(C(=O)C(C)C)cc2)N3)cc1C (centres undefined)	82.2% (inactive)
N#Cc1c(N)nc2c(C#N)c(NC(=O)c3ccccc3)nn2c1-c1ccccc1	94.7% (inactive)
COc1cccc(Nc2nccc(Nc3ccc4[nH]ncc4c3)n2)c1	7.17% (active)
C[C@H]1[C@H]2[C@H]3CC[C@@H]4[C@@]5(C)C/C(=C/c6ccco6)C(=O)C(C)(C)[C@@H]5CC[C@@]4(C)[C@]3(C)CC[C@]23CO[C@]1(C)[C@@H](C(=O)/C=C\c1ccco1)C3	98.4% (inactive)
O=C(NCCCNc1cc(-c2cn(-c3ccccc3)nc2-c2cccc(O)c2)ccn1)c1ccccc1	75.2% (inactive)
COc1ccc(-c2csc(C3=C(O)CN(CCCN4CCCC4=O)C3=N)n2)cc1OC	109% (inactive)
CCCCCc1nc2c(c3c1CCCC3)CCCC2	78.3% (inactive)
Clc1cccc(Cl)c1/C=C/c1cc(/C=C/c2c(Cl)cccc2Cl)[nH]n1	38.2% (inactive)
COC(=O)c1c2c(c(C)[n+]([O-])c1C)C(=O)C(NCc1ccc(F)c(Cl)c1)=CC2=O	3.24% (active)
Cc1c(C)c2c(c(C)c1OCC(=O)O)CC[C@@](C)(CCC[C@@H](C)CCC[C@@H](C)CCCC(C)C)O2	43.3% [50 µM] (inactive)
c1c[nH]c(CNC2CCCCC2)c1	104% (inactive)
NC(=O)c1ccc[n+](Cc2ccc(Cl)cc2Cl)c1	104% (inactive)
Cc1ccc(Cl)c(NS(=O)(=O)c2ccc(-c3cnc(C4CC4)o3)cc2)c1	44.4% (inactive)
Cc1ccc(-c2cc3c(cc2O)C2CCCCC2(N2CCOCC2)O3)cc1 (centres undefined)	101% (inactive)
CC1=C([Se]CC(OC(=O)CC[Se]c2ccccc2)C(=O)NCCCCCC(=O)OCc2ccccc2)C(=O)c2ccccc2C1=O (centres undefined)	2.53% (active)
COc1cc(-c2nn(-c3ccccc3)cc2-c2ccnc(NCCNS(=O)(=O)c3ccc(Cl)cc3)n2)ccc1Cl	68.8% (inactive)

SMILES	growth
CC1=C(SCCC(=O)OC(C[Se]C2=C(C)C(=O)c3ccccc3C2=O)C(=O)NCCCCCC(=O)OCc2ccccc2)C(=O)c2ccccc2C1=O (centres undefined)	8.06% (active)
OC(c1cccc(-n2ccc(C(F)(F)F)n2)c1)c1cnccc1NC1CCCCCC1 (centres undefined)	6.47% (active)
O=C(Nc1cccc(Oc2nnc(Cl)c3ccccc23)c1)Nc1ccc(Cl)c(C(F)(F)F)c1	-5.16% (active)
Cc1cc(NCCCCNc2ccnc3cc(Cl)ccc23)nc(Nc2ccc(C(=O)N3CCCC3)cc2)n1	67.6% (inactive)
N=C1C(c2nc(-c3ccc(Br)cc3)cs2)=C(O)CN1Cc1cccnc1	50.2% (inactive)
O=C(Nc1cccc(Cl)c1)c1cc(N=Nc2ccc([N+](=O)[O-])cc2Cl)ccc1O	94.2% (inactive)
Cc1cccc(Cc2cnc(NC(=O)/C=C/c3ccco3)s2)c1	37.8% (inactive)
CNC(=O)NCC1OC(n2cnc3c(NC(=O)Nc4ccccc4)ncnc32)C(O[Si](C)(C)C(C)(C)C)C1CC(=O)N(C)OC (centres undefined)	78.8% (inactive)
CCN1C(=O)N(CC)C2Nn3c(s/c(=C\c4ccc(Cl)cc4Cl)c3=O)=NC21 (centres undefined)	65.5% (inactive)
CCN(CC)CCCCCCNc1cc(OC)c(Cl)c2cccnc12	92.7% (inactive)
c1csc(-c2c3ccc(=[N+]4CCCCC4)cc-3oc3cc(N4CCCCC4)ccc23)c1	-78.5% (active)
COc1ccc(NC(=O)c2nc(-c3cc(OC)c(OC)c(OC)c3)n(-c3cccc4ccccc34)n2)cc1OC	44.8% (inactive)
O=C(Cc1ccc(F)c(F)c1)Nc1cc(C2(C(F)(F)F)CC2)nn1Cc1ccccc1	13.4% (inactive)
N=c1sc(Cc2ccc(Cl)cc2)cn1CC(=O)c1ccc(F)cc1	76.4% (inactive)
COc1ccc(S(=O)(=O)NCCNc2nccc(-c3c(-c4cccc(F)c4)nc4sccn34)n2)cc1	63% (inactive)
COc1ccc2c(c1)O/C(=C\c1cccc(OCC(=O)Nc3nc4ccccc4s3)c1)C2=O	106% (inactive)
Cc1c(C(=O)OC(=NC2CCCCC2)NC2CCCCC2)sc2c1c(=O)nc1c(C#N)n[nH]n12	115% (inactive)
COc1ccc(-c2nc(SC(C)C)nc(NNC(N)=S)c2C#N)cc1	91.3% (inactive)
